Inconclusive results are not listed. The source made the active and inactive calls. Rule for the calls, unless noted: active = hit-call score of the fitted dose curve at least 0.9, where 1 is the maximum; inactive = score below 0.9.
Tests used:
[1] = ATG_NFI_CIS: Attagene CIS-FACTORIAL HepG2 Assay for human Nuclear Factor I (NFI) (AID 2282989); conditions: HepG2 cis-regulatory reporter, NFI response element transcription; actives raise or lower the signal
Method in brief: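 Transient MRTU transfection of HepG2 → 24 h chemical dosing → total RNA, oligo(dT) RT → PCR, 6-FAM primer extension, HpaI cut → capillary electrophoresis. Endpoint fitted bidirectionally relative to DMSO.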

[2] = target: Myc proto-oncogene protein (Homo sapiens) (UniProt P01106); assay: ATG_Myc_CIS: Attagene CIS-FACTORIAL HepG2 Assay for human Myelocytomatosis (Myc) Proto-Oncogene Transcription Factor (AID 2282990); conditions: HepG2, Attagene cis-reporter transcription factor activity; actives raise or lower the signal
Myc proto-oncogene protein (Homo sapiens), sequence (P01106 whole entry, looked up): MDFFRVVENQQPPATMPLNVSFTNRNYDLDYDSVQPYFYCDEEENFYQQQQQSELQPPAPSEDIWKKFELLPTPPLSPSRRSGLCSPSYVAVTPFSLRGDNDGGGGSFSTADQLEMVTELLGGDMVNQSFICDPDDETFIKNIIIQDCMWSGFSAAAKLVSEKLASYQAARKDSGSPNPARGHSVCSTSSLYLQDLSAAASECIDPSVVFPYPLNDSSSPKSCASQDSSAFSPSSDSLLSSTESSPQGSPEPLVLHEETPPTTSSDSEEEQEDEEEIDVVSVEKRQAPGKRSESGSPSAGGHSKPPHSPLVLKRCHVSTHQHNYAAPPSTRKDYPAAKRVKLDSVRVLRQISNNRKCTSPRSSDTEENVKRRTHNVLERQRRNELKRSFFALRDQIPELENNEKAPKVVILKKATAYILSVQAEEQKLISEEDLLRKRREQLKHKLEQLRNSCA
Method in brief: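 Cells of the HepG2 human liver line bear multiple cis-driven reporter transcription units. Reporter mRNA after 24 h exposure is reverse-transcribed, amplified, labelled and resolved by capillary electrophoresis, with gain- or loss-of-signal fitting relative to DMSO.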

[3] = ATG_NF_kB_CIS: Attagene CIS-FACTORIAL HepG2 Assay for human Nuclear Factor Kappa B (NF-kB) (AID 2282991); conditions: HepG2 Attagene cis-factorial NF-kB reporter mRNA; actives raise or lower the signal
Method in brief: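 HepG2 cells transiently transfected with multiplexed cis-element reporter units measuring endogenous transcription factor activity; reporter mRNA read 24 h after dosing by RT-PCR, fluorescent labelling, HpaI digestion and capillary electrophoresis. Bidirectional fit against DMSO baseline.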

[4] = ATG_NRF2_ARE_CIS: Attagene CIS-FACTORIAL HepG2 Assay for human Nuclear Factor Erythroid 2 Related Factor 2 (NFR2) response to Antioxidant Response Elements (ARE) (AID 2282992); conditions: HepG2 Attagene ARE/NRF2 reporter, transcription factor activity; actives raise or lower the signal;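 for AC50: reporter mRNA level measured by RT-PCR and capillary electrophoresis fluorescence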
Method in brief: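 Endogenous transcription factor activity in human liver HepG2 cells is tracked via a cis-element-driven reporter within a multiplexed set. mRNA induction is read by RT-PCR and capillary electrophoresis after 24 h, with DMSO as baseline.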

[5] = ATG_Oct_MLP_CIS: Attagene CIS-FACTORIAL HepG2 Assay for human Octamer-Binding Transcription Factor (Oct) (AID 2282993); conditions: HepG2 Attagene cis-factorial Oct reporter, mRNA; actives raise or lower the signal
Method in brief: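 Transient MRTU transfection of HepG2 → 24 h compound treatment → RNA isolation, reverse transcription, PCR → 6-FAM primer extension, HpaI digest → capillary electrophoresis. Activity fitted both directions against DMSO.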

[6] = target: human Peroxisome Proliferator-activated Receptor alpha (PPARa), PPARA (gene 5465) (UniProt Q07869); assay: ATG_PPARa_TRANS: Attagene TRANS-FACTORIAL HepG2 Assay for human Peroxisome Proliferator-activated Receptor alpha (PPARa) (AID 2283001; active = hit-call score of the fitted dose curve at least 0.9, where 1 is the maximum)
human Peroxisome Proliferator-activated Receptor alpha (PPARa), PPARA (gene 5465), sequence (Q07869 whole entry, looked up, the tested form may be a part): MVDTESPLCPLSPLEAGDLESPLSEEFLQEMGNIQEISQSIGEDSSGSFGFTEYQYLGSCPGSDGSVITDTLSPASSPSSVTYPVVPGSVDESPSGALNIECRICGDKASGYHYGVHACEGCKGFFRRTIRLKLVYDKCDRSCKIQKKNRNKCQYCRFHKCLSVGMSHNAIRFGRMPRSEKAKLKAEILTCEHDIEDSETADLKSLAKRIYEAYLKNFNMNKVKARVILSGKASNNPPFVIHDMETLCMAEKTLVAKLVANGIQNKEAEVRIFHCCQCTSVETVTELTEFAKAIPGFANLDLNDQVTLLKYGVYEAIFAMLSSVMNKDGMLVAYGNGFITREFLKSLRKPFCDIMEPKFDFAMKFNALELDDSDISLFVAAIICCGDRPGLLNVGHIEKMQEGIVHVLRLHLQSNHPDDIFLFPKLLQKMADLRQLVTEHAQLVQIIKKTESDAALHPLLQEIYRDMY
Method in brief: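 Transfected HepG2 cells treated with test chemical for 24 h. RNA isolated, reverse-transcribed with oligo(dT), PCR-amplified, FAM-labelled and HpaI-digested. Fragments sized by capillary electrophoresis; gain-of-signal fit relative to DMSO.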

[7] = target: human Peroxisome Proliferator-activated Receptor delta (PPARd), PPARD (gene 5467) (UniProt Q03181); assay: ATG_PPARd_TRANS: Attagene TRANS-FACTORIAL HepG2 Assay for human Peroxisome Proliferator-activated Receptor delta (PPARd) (AID 2283002; active = hit-call score of the fitted dose curve at least 0.9, where 1 is the maximum)
human Peroxisome Proliferator-activated Receptor delta (PPARd), PPARD (gene 5467), sequence (Q03181 whole entry, looked up): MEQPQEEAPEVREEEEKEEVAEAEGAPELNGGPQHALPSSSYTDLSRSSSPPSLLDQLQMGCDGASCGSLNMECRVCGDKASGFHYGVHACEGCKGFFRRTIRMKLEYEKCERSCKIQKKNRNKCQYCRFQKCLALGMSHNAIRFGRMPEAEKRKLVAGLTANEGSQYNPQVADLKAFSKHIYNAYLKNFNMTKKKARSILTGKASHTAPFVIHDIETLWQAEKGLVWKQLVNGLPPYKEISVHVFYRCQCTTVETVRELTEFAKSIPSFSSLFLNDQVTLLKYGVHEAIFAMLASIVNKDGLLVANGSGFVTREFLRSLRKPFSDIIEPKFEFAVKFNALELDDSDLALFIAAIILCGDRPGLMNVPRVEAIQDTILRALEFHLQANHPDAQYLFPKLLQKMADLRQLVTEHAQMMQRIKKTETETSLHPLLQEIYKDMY
Method in brief: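 Cell-based TRANS reporter: HepG2, transient MRTU transfection, 24 h exposure. Readout = reporter mRNA (RT-PCR/CE, 6-FAM). Gain-of-signal fit vs DMSO control.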

[8] = target: Nuclear receptor subfamily 1 group I member 2 (Homo sapiens) (UniProt O75469); assay: ATG_PXR_TRANS: Attagene TRANS-FACTORIAL HepG2 Assay for human Pregnane X Receptor (PXR) (AID 2283008; active = hit-call score of the fitted dose curve at least 0.9, where 1 is the maximum)
Nuclear receptor subfamily 1 group I member 2 (Homo sapiens), sequence (O75469 whole entry, looked up, the tested form may be a part): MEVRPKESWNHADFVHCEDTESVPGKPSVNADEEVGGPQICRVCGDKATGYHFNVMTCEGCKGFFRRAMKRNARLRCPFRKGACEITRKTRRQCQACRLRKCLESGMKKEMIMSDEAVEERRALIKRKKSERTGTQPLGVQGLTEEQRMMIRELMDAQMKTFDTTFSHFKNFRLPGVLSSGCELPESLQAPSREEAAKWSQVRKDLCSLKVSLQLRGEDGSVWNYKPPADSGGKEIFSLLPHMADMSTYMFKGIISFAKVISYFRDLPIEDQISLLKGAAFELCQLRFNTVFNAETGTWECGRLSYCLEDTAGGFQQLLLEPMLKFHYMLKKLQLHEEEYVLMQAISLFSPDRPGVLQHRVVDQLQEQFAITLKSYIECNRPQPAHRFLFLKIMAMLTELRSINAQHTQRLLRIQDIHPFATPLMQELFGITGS
Method in brief: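 HepG2 transfected (FuGene 6) with GAL4-UAS reporter units + PXR-Gal4 chimera; dosed 24 h. Total RNA → oligo(dT) RT → PCR → 6-FAM primer extension → HpaI cut → CE. Gain-of-signal vs DMSO.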

[9] = target: Peroxisome proliferator-activated receptor gamma (Homo sapiens) (UniProt P37231); assay: ATG_PPARg_TRANS: Attagene TRANS-FACTORIAL HepG2 Assay for human Peroxisome Proliferator-activated Receptor-gamma (PPARg) (AID 2283007; active = hit-call score of the fitted dose curve at least 0.9, where 1 is the maximum)
Peroxisome proliferator-activated receptor gamma (Homo sapiens), sequence (P37231 whole entry, looked up, the tested form may be a part): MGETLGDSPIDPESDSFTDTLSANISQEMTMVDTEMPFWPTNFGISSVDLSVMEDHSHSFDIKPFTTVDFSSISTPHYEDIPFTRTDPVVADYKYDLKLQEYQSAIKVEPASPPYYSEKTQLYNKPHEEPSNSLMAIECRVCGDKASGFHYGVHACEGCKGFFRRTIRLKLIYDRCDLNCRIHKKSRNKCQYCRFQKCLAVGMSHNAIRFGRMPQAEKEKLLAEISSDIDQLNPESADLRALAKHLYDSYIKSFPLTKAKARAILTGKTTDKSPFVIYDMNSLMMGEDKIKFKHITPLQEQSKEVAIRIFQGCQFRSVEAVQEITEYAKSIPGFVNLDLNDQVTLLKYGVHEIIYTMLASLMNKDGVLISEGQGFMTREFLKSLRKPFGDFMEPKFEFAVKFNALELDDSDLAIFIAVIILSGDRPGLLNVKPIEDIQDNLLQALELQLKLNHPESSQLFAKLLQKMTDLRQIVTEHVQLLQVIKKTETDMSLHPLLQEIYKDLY
Method in brief: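 HepG2 cells transiently transfected with multiplexed GAL4-UAS reporter units and exogenous chimeric NR-Gal4 proteins; reporter mRNA quantified after 24 h compound exposure by RT-PCR, fluorescent labelling, HpaI digestion and capillary electrophoresis; gain-of-signal fitted versus DMSO baseline.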

[10] = target: Cellular tumor antigen p53 (Homo sapiens) (UniProt P04637); assay: ATG_p53_CIS: Attagene CIS-FACTORIAL HepG2 Assay for human p53 Transcription Factor (AID 2282994); conditions: HepG2 p53 cis-element reporter, Attagene mRNA; actives raise or lower the signal
Cellular tumor antigen p53 (Homo sapiens), sequence (P04637 whole entry, looked up, the tested form may be a part): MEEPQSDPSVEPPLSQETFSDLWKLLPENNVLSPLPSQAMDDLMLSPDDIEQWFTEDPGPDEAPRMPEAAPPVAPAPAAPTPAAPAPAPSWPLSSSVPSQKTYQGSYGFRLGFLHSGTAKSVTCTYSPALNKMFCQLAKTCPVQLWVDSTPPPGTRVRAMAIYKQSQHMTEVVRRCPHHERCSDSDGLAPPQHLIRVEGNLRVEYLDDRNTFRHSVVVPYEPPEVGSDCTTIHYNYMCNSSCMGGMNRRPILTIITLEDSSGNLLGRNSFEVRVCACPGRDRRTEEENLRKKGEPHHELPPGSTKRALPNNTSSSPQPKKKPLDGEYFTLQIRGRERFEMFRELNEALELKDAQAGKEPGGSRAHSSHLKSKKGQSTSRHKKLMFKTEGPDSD
Method in brief: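 Steps: transfect HepG2 with multiplexed cis reporter constructs; dose chemicals 24 h; extract RNA, reverse-transcribe, PCR-amplify reporter sequences; FAM-label, HpaI-digest, resolve fragments by CE. Activity fitted both directions relative to DMSO.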

[11] = BSK_3C_TissueFactor: BioMAP Diversity Plus: 3C Assay for Tissue Factor Biomarker Activity (AID 2282997); conditions: BioMAP 3C HUVEC, tissue factor biomarker readout; actives raise or lower the signal
Method in brief: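 In this endothelial system, HUVEC are treated for 24 h and Tissue Factor is assessed by ELISA, normalised to DMSO.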

[12] = BSK_3C_uPAR: BioMAP Diversity Plus: 3C Assay for Urokinase-type plasminogen activator receptor (uPAR) Biomarker Activity (AID 2282998); conditions: BioMAP 3C HUVEC, uPAR biomarker ELISA; actives raise or lower the signal
Method in brief: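 ELISA readout of uPAR on human vascular endothelium (umbilical vein primary cells), taken 24 h after chemical dosing. Increases and decreases are both fitted relative to DMSO vehicle.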

[13] = BSK_3C_VCAM1: BioMAP Diversity Plus: 3C Assay for Vascular cell adhesion molecule 1 (VCAM1) Biomarker Activity (AID 2282999); conditions: BioMAP 3C HUVEC, VCAM1 ELISA, cytokine-stimulated; actives raise or lower the signal
Method in brief: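 Activity fitted in both directions relative to DMSO, with ELISA measurement of the surface marker on primary HUVEC (3C) at 24 h post-treatment; parallel SRB staining (0.1% SRB, TCA-fixed, 560 nm) flagged overt cytotoxicity.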

[14] = BSK_4H_Eotaxin3: BioMAP Diversity Plus: 4H Assay for Eotaxin 3 Biomarker Activity (AID 2283000); conditions: primary human endothelial cells (HUVEC); actives raise or lower the signal;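 note: CCL26 protein level quantified by ELISA in parallel with SRB cytotoxicity check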
Method in brief: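 ELISA quantitation of CCL26 (Eotaxin-3) protein from chemically dosed human vascular endothelial cells at 24 h; increases and decreases both scored relative to DMSO-treated baseline.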

[15] = read-out: Intercellular Adhesion Molecule 1 (ICAM1), ICAM1 (gene 3383); assay: BSK_3C_ICAM1: BioMAP Diversity Plus: 3C Assay for Intercellular Adhesion Molecule 1 (ICAM1) Biomarker Activity (AID 2283003); conditions: primary human endothelial cells (HUVEC); actives raise or lower the signal
Method in brief: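 ELISA read-out of ICAM-1; HUVEC (primary human), 3C system, 24 h post-dosing; bidirectional fit vs DMSO baseline.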

[16] = BSK_3C_Proliferation: Cell Proliferation Assessment in the BioMAP Diversity Plus: 3C Assay (AID 2283006); conditions: primary human endothelial cells (HUVEC)
Method in brief: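 HUVEC, sub-confluent; 48 h chemical exposure; 10% TCA fix, 0.1% SRB stain, A560 total protein. Gain or loss of signal fitted both directions vs DMSO control.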

[17] = target: human Retinoic Acid Receptor gamma (RARg), RARG (gene 5916) (UniProt P13631); assay: ATG_RARg_TRANS: Attagene TRANS-FACTORIAL HepG2 Assay for human Retinoic Acid Receptor gamma (RARg) (AID 2283009; active = hit-call score of the fitted dose curve at least 0.9, where 1 is the maximum)
human Retinoic Acid Receptor gamma (RARg), RARG (gene 5916), sequence (P13631 whole entry, looked up, the tested form may be a part): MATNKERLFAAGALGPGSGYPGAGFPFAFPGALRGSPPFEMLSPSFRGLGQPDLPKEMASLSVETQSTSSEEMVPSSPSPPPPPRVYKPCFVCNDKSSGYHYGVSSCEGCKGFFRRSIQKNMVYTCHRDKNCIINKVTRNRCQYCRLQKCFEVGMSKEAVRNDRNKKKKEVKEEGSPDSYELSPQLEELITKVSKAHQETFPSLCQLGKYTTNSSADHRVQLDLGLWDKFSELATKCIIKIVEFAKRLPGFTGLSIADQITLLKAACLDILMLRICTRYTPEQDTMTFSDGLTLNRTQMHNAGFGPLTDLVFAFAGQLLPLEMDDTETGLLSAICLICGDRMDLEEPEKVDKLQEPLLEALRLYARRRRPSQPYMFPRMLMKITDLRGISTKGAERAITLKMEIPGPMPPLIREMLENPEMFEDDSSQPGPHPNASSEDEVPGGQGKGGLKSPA
Method in brief: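 Readout: reporter transcript levels via RT-PCR, 6-FAM primer-extension labelling, HpaI digestion and capillary electrophoresis. Cells: HepG2 carrying transfected RARg-GAL4 chimera plus UAS reporter set. Dosing 24 h; DMSO negative control.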

[18] = target: human Retinoic Acid Receptor beta (RARb), RARB (gene 5915) (UniProt P10826); assay: ATG_RARb_TRANS: Attagene TRANS-FACTORIAL HepG2 Assay for human Retinoic Acid Receptor beta (AID 2283004; active = hit-call score of the fitted dose curve at least 0.9, where 1 is the maximum)
human Retinoic Acid Receptor beta (RARb), RARB (gene 5915), sequence (P10826 whole entry, looked up, the tested form may be a part): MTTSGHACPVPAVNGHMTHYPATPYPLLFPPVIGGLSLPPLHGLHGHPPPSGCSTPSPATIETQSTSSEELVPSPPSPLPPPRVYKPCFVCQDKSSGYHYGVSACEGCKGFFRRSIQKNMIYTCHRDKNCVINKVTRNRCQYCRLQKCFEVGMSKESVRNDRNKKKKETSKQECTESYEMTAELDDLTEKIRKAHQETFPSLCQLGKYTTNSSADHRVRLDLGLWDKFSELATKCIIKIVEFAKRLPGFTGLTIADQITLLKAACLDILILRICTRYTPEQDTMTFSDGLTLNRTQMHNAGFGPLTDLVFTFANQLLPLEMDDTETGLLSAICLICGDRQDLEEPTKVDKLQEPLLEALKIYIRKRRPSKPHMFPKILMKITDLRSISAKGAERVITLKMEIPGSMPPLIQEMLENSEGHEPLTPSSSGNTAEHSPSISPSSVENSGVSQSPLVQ
Method in brief: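 Fluorescent capillary-electrophoresis detection of GAL4-UAS reporter mRNA defines the endpoint, with induction over DMSO-treated wells scored as activity. Transiently transfected human hepatoma HepG2 cells expressing exogenous NR–Gal4 proteins are exposed to test chemicals for 24 h.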

[19] = target: human RAR-related Orphan Receptor beta (RORb), RORB (gene 6096) (UniProt Q92753); assay: ATG_RORb_TRANS: Attagene TRANS-FACTORIAL HepG2 Assay for human RAR-related Orphan Receptor beta (RORb) (AID 2283010; active = hit-call score of the fitted dose curve at least 0.9, where 1 is the maximum)
human RAR-related Orphan Receptor beta (RORb), RORB (gene 6096), sequence (Q92753 whole entry, looked up, the tested form may be a part): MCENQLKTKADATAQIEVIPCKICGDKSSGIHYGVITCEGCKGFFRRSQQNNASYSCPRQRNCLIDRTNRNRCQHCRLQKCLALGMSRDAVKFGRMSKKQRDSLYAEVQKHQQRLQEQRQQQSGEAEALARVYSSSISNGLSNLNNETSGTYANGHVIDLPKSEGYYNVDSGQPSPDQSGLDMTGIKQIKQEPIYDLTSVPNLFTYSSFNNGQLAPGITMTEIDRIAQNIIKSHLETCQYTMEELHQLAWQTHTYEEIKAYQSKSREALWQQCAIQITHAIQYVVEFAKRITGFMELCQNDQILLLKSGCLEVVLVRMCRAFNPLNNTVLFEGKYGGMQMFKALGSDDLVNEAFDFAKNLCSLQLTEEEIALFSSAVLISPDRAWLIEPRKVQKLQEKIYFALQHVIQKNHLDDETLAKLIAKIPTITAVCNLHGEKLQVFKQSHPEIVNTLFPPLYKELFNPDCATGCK
Method in brief: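 HepG2, transient MRTU transfection (GAL4-UAS reporters, exogenous NR-Gal4 chimeras); 24 h compound exposure; total RNA → RT-PCR → 6-FAM primer extension → HpaI digest → CE fluorescence. Positive direction vs DMSO baseline.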

Measured: AC50

O=[N+]([O-])c1ccc(CO)cc1
inactive: [1] | [2] | [3] | [4] | [5] | [6] | [7] | [8]

CCCCCCC1(C)CCC(=O)O1 (centres undefined)
active: [8] 33.2 µM
inactive: [1] | [2] | [3] | [4] | [5] | [6] | [9]

SCCc1cnccn1
inactive: [1] | [2] | [4] | [5] | [9] | [8]
active: [3] 47.7 µM | [10] 46.4 µM

CCc1ccc2c(c1)C(=O)c1ccccc1C2=O
inactive: [1] | [2] | [3] | [5] | [10]
active: [4] 14.5 µM | [9] 24.3 µM | [8] 4.34 µM

CO[Si](CCC1CCC2OC2C1)(OC)OC (centres undefined)
inactive: [1] | [2] | [3] | [4] | [5] | [10] | [9]

S=C(NC1CCCCC1)NC1CCCCC1
inactive: [1] | [2] | [3] | [4] | [5] | [11] | [12] | [13] | [14] | [6] | [7] | [15] | [16] | [9] | [17]
active: [8] 8.05 µM

CCCc1ccc(OC)cc1
inactive: [1] | [2] | [3] | [4] | [5] | [6] | [18] | [9] | [8] | [19]

CC(CC=O)CCCC(C)(C)O (centres undefined)
inactive: [1] | [2] | [3] | [4] | [5] | [7] | [9] | [8]

CCCCCCCCCCOS(=O)(=O)O
inactive: [1] | [2] | [3] | [5] | [10] | [8]
active: [4] 99.5 µM | [9] 22.6 µM

[Cl][Bi]([Cl])([c]1ccccc1)([c]1ccccc1)[c]1ccccc1
inactive: [1] | [2] | [5] | [8]
active: [3] 0.463 µM | [4] 0.999 µM | [10] 6.07 µM | [9] 1.17 µM
